Source: PubChem BioAssay
Pf growth 48h: inhibits P. falciparum growth in the first generation, 48 h. P. falciparum luciferase growth in erythrocytes, 48 h. Potency, µM (top dose mostly 28.7 µM), inactives show top-dose activity change, negative = inhibition, hits mostly inhibitors. hit rate 5.9% among 310,000; active = well fitted inhibition curve with a large enough effect; inconclusive = small, poorly fitted or top-dose-only effect, or another doubt; inactive = no such curve, though single readings can be large or run the other way; note: potency is the fitted concentration of half-maximal effect; % is set by controls: 0 for no effect and ±100 for the full control effect
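First compound was added to culture medium, then infected red cells at 0.1% parasitemia and 2% hematocrit (final). After incubation at 37 C under 5% CO2, luciferase detection reagent was dispensed and light output recorded.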
Shiga inhibitor: Shiga toxin inhibition; Vero cells, Shiga toxin protein synthesis inhibition reporter; inhibition, % at 38.7 µM; hit rate 9.2% among 290,000; AID 2315; in the data active = inhibition mostly above about 28%, no sharp cut-off; inactive = mostly below about 43%; note: 0% is about no effect
Cycloheximide cs: affects cycloheximide protein synthesis inhibition readout, counter-screen; cell reporter, cycloheximide protein synthesis inhibition counterscreen; max response, %; hit rate 12% among 300,000; AID 2314; in the data active = max response mostly above about 13%, no sharp cut-off; inactive = mostly below about 14%; note: read at 38.3 µM for the half of the compounds with a filed dose; 0% is about no effect
Pf growth 96h: P. falciparum growth inhibition at 96 hour, primary screen for plastid delayed-death inhibitors; AID 504834; Potency, µM (titrated, usually from 28.7 µM), for the others: at the highest dose activity change, negative = inhibition, hits mostly inhibitors; hit rate 6.9% among 320,000; P. falciparum luciferase reporter growth, 96 h; active = well fitted inhibition curve with a large enough effect; inconclusive = small, poorly fitted or top-dose-only effect, or another doubt; inactive = no such curve, though single readings can be large or run the other way; note: potency is the fitted concentration of half-maximal effect; % is set by controls: 0 for no effect and ±100 for the full control effect
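Erythrocytes infected with luciferase-expressing P. falciparum were dispensed at 2% hematocrit and 0.05% parasitemia (final), then incubated with compounds 96 hours at 37 C in 5% CO2. Luminescence after detection reagent addition reported growth.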
SARS PLpro yeast: SARS-CoV PLP inhibition in yeast; AID 485353; hit rate 0.19% among 330,000; Potency, µM (doses to about 32.9 µM), without a hit: at the top dose activity, positive = growth rescue, actives largely listed as activators; S. cerevisiae expressing SARS-CoV PLpro, growth rescue; note: potency is the fitted concentration of half-maximal effect; 0% is about no effect; nearly all actives have a fitted effect of over 55% in size
NS1 function inh: influenza NS1 inhibition. Potency, µM (doses to about 46.1 µM), without a hit: at the top dose activity, positive = more growth. hit rate 0.4% among 270,000. AID 2326; note: potency is the fitted concentration of half-maximal effect; actives are rising curves; nearly all actives have a fitted effect of over 50% in size
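Compounds were scored for reversing the slow growth caused by influenza A NS1 in S. cerevisiae, measured by optical density at 600 nm. Assay medium contained 2% galactose at pH 6.0; NS1-free yeast of the same strain were the positive control.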
The depositor's hits bear a star; ? = inconclusive; nt = no result shown; [ ] = dose if it differs, or a comment. The list is not random: actives were taken first. Their share in the collection is about 21%. Unless noted, calls come from the whole dose curve.

SMILES	Pf growth 48h	Shiga inhibitor	Cycloheximide cs	Pf growth 96h	SARS PLpro yeast	NS1 function inh
O=C(c1ccc(Oc2ccc([N+](=O)[O-])cc2)cc1)N1CCCCCC1	26%	68	11	3%	-2%	-39%
C=C1CCN([C@@H](C)C(=O)NCc2ccc(OC)cc2)S(=O)(=O)c2ccccc21	?	4	-4	?	-1%	3%
COc1ccc(Cl)cc1NC(=O)COC(=O)C1=NNC(=O)CC1	nt	nt	nt	nt	2%	nt
CN(C)c1nc(NCc2ccccc2)nc(N/N=C/c2ccc(Br)cc2)n1	13µM*	2	-6	?	-1%	7%
O=C(O)[C@H](C1NCCS1)N1Cc2ccccc2C1 (stereo not given in full)	nt	nt	nt	nt	nt	1%
O=C(/C=C/c1ccc(-c2ccccc2[N+](=O)[O-])o1)c1ccccc1	-1%	96*	51*	-20%	-29%	-42%
OCCNc1nc2nonc2nc1NCCO	16%	21	2	32%	2%	nt
O=C(CN1CCN(c2ccccc2)CC1)Nc1ccccc1Cl	-15%	-9	-2	-3%	0%	-34%
CC(C)(C)n1nnnc1C(c1cccc(C#N)c1)N1CCCc2ccccc21 (stereo not given)	9.3µM*	-12	-1	23%	-6%	?
CCc1cc(-c2n[nH]c(C)c2-c2ccc3c(c2)OCCO3)c(O)cc1O	nt	-12	5	nt	nt	nt
C=CCOC(=O)C1=C(C)NC(SCC(=O)Nc2ccc(C)c(Cl)c2)=C(C#N)C1c1ccco1 (stereo not given)	4.1µM*	18	-4	?	0%	-5%
CCCCC(=O)NC(=S)NNC(=O)CC#N	-3%	34	-2	nt	1%	-4%
CCOC(=O)N1CCN(S(=O)(=O)Cc2ccccc2)CC1	37%	-13	-4	-10%	5%	1%
CCCOc1ccc(C(=O)NNC(=O)c2cccc(S(=O)(=O)N3CCN(C(C)=O)CC3)c2)cc1OC	1%	nt	nt	2%	-2%	nt
O=C(CN(c1ccccn1)S(=O)(=O)c1ccccc1)N/N=C/c1cccc([N+](=O)[O-])c1	18%	-9	-2	2%	0%	-20%
NC(=O)N/N=C/c1ccc([N+](=O)[O-])o1	12µM*	nt	nt	5.4µM*	nt	nt
COc1nnc(-c2ccc(N3CCCCC3)c(NC(C)=O)c2)c2ccccc12	nt	-12	7	?	-17%	-14%
CCC(=O)NC(NC(=S)Nc1ccc(S(N)(=O)=O)cc1)C(Cl)(Cl)Cl (stereo not given)	-6%	-3	-1	2.1µM*	-3%	21%
O=C(OCc1cc(=O)n2c(n1)sc1ccccc12)c1ccc(O)cc1O	21%	18	1	-20%[5.75 µM]	0%	nt
O=S(=O)(c1cccc(COc2c(Cl)cccc2Cl)c1)N1CCOCC1	3%	nt	nt	?	4%	nt
CCN(CC)c1ccc(/C=N/Nc2ccccc2)c(O)c1	?	29	23*	?	-5%	19%
COc1ccc(CS(=O)c2nc(C)cc(C)c2S(C)(=O)=O)cc1 (stereo not given)	12µM*	-8	7	30%	0%	nt
N#CC(=Cc1ccc(O)c(O)c1)C(N)=S	nt	nt	nt	nt	nt	12%
COc1ccc(-c2cn3cccnc3n2)cc1F	131%	51*	44*	9%	-15%	-4%
CSc1nc2c(c(=O)n1-c1ccc(C)cc1)SCC2	9.3µM*	49	8.6*	-4%	0%	-5%
SMILES	Pf growth 48h	Shiga inhibitor	Cycloheximide cs	Pf growth 96h	SARS PLpro yeast	NS1 function inh
CCC1CN(C(=O)N2CCC(C(=O)NCc3ccc(F)cc3)CC2)c2ccccc2O1 (stereo not given)	?	-1	-8	?	-2%	-3%
CCC(C)(C)C(=O)Nc1ccc(OC)cc1[N+](=O)[O-]	13%	-2	1	0%	2%	?
O=c1cc(CSc2ccccn2)c2ccccc2[nH]1	7%	13	2	9.3µM*	-1%	5%
COc1ccc(S(=O)(=O)n2ccc(-c3cnc(-c4ccccc4)s3)n2)cc1	?	37	17*	?	-2%	?
COc1cccc(NC(=O)Nc2nc(-c3ccc(OC)c(OC)c3)cs2)c1	?	67*	22*	12µM*	-4%	-17%
CCOc1ccc2nc(NC(=O)c3ccc(OCC4CCCO4)cc3)sc2c1 (stereo not given)	8.3µM*	36*	35*	?	12%	1%
O=C(CNc1cccc(F)c1)Nc1cccc(S(=O)(=O)N2CCCCC2)c1	14%	nt	nt	34%	-1%	nt
N/C(=N\OC(=O)c1ccc(Cl)c(Cl)c1)c1cccnc1	nt	41	26*	13%	-5%	-69%
CN(C)C(=O)c1cc(C(=O)c2ccccc2F)c[nH]1	20%[0.00184 µM]	21	1	55%	1%	3%
CCN(CC)S(=O)(=O)c1cccc(-c2nnc(SCCOc3ccc(Cl)cc3)o2)c1	-24%	4	-4	10µM*	-7%	5%
FC(F)(F)c1cccc(N2CCN(c3nnnn3-c3ccccc3)CC2)c1	-4%	-3	-3	-24%	-12%	-45%
O=C(CNC(=O)C12CC3CC(CC(C3)C1)C2)N/N=C\c1ccccn1	29%	-7	-6	20%	1%	2%
Cc1n[nH]c(C)c1CCN(C)Cc1cn(C)nc1-c1ccccc1F	12%	-5	-1	1%	0%	5%
COc1cc(NC(=O)c2cc(-c3ccco3)on2)c(OC)cc1Cl	7%	12	5	25%	-2%	-14%
CCOC(=O)Cc1ccc(NC(=O)c2ccc([N+](=O)[O-])cc2)cc1	-19%	20	-1	56%	-1%	-5%
O=C(O)C1CC=CCC1C(=O)Nc1ccc(S(=O)(=O)N2CCCc3ccccc32)cc1 (stereo not given)	-1%	-3	-1	10µM*	1%	?
CCSc1ccc(-c2nn(-c3ccccc3)cc2/C=C(/C#N)C(=O)NCCCOC)cc1	1.9µM*	-7	-4	?	9%	0%
O=C(Nc1ccccc1C(=O)NCCCN1CCOCC1)c1ccc(F)cc1	13%	-8	1	11%	3%	7%
COc1cc(C(=O)O)cc(OC)c1OCc1cc(C(=O)O)oc1C	7%	-4	1	-11%	0%	4%
CC(C)(C)n1ncc2c(=O)n(Cc3c(F)cccc3Cl)cnc21	?	52	16*	?	-4%	-47%
COc1cccc(CCNC(=O)c2ccc(OC)c(OC3CCN(C(C)C)CC3)c2)c1	-7%	20	1	15%	-5%	5%
Cc1ccc2c(CSc3nc4ccccc4c(=O)n3CCCO)cc(=O)oc2c1C	?	109*	9	?	1%	0%
COc1ccc2c(CCNC(N)=S)c[nH]c2c1	129%	3	10	5%	-2%	?
C1=C(c2ccccc2)Nc2nnnn2C1c1cccs1 (stereo not given)	50%	69*	16*	-4%	0%	4%
O=C(CCc1ccc(Oc2cc([N+](=O)[O-])cc([N+](=O)[O-])c2)cc1)N1CCCCC1	12µM*	20	10	?	-33%	-1%
COc1ccc(C(CC(=O)Nc2nccs2)C(C)C)cc1 (stereo not given)	?	-15	-5	13µM*	0%	-3%
Cc1ccc(CNC(=O)C2CC(c3cccc([N+](=O)[O-])c3)=NO2)cc1 (stereo not given)	2.6µM*	13	13	42%	1%	-7%
COc1cccc2c1C(=N)c1c(O)c3c(c(O)c1C2=O)C[C@](O)(C(C)=O)C[C@@H]3O[C@H]1C[C@H](N)[C@@H](O)[C@H](C)O1	nt	nt	nt	nt	nt	3%
